The results in this text go back to PubChem BioAssay.

Broadly, the inhibition is the relative decrease from the control value, in per cent.

A short description of experiment [1]: inhibitors of TNFa-induced NFkB p65 translocation, primary screen, imaging, HUVEC, MLSMR starter and 10KST1 sets (AID 438;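 active = inhibition above 20% together with a positive visual image hit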;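 note: compound added about 3h40 before a 20 min TNFalpha stimulation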;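 for inhibition: signal is the nuclear over cytoplasmic p65 intensity ratio per well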). As to conditions: HUVEC TNFa-induced p65 nuclear translocation; cell count: measured here: nuclei count (cytotoxicity indicator), at 2.08 µM; inhibition: at 2 µM, stronger effect = higher value, 0% TNFa-plus-vehicle, 100% no-TNFa wells.
Experiment [2] in a line: inhibitors of E-selectin induction by TNFa, primary screen, imaging, HUVEC, immunofluorescence, MLSMR starter and 10KST1 sets (AID 487;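 active = visually confirmed hit in the image check and inhibition above 20%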;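 for inhibition: signal is fraction of cell area covered by stained E-selectin grains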;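 for nuclei count: 100% = median nuclei count of all wells on the same plate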). As to conditions: HUVEC TNFalpha-induced E-selectin immunofluorescence imaging, at 2 µM; inhibition: stronger effect = higher value; nuclei count: measured here: cell number, toxicity.
Experiment [3] is described as follows: DUSP6 inhibitors restoring Erk phosphorylation by chemical complementation, primary imaging in DUSP6-transfected HeLa (AID 609;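 active = compounds giving at least 50% inhibition in the cell-based MKP-3 phosphatase rescue imaging test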;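 for inhibition: phospho-Erk level distribution per well compared with pooled transfected vehicle control wells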). The following applies: HeLa MKP-3 transfected, phospho-Erk imaging KS statistic, at 10 µM, cells stimulated with TPA for 15 min.
For experiment [4], the target named is Dual specificity protein phosphatase 6 (Homo sapiens) (UniProt Q16828). The experiment is described as above. As to conditions: HeLa MKP-3 transfected, phospho-Erk imaging KS statistic; at 10 µM; stronger effect = higher value; cells stimulated with TPA for 15 min.
Chain of Dual specificity protein phosphatase 6 (Homo sapiens) (Q16828 whole entry, looked up): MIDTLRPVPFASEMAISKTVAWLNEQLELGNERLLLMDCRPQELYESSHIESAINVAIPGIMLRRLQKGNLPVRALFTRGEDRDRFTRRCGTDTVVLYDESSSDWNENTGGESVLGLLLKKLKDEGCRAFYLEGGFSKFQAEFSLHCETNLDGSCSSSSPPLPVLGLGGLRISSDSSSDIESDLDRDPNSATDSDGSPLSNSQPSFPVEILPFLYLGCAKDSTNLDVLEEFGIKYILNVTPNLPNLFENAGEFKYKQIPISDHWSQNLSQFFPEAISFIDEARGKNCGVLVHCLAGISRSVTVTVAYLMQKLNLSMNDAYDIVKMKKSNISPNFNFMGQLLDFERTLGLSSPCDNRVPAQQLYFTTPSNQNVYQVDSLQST
Experiment [5] addresses Voltage-gated potassium channel subunit beta-2 (Rattus norvegicus) (UniProt P62483). Nature of the experiment: KvBeta enzyme negative modulators, primary screen, biochemical, NADPH fluorescence (AID 622;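 active = fluorescence slope higher than the sample average by over 3 SD, cut at about -0.22 in these data, passing the limit was not always enough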;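 note: slope of raw intensity against log time taken from 70 to 1610 s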). The following applies: recombinant KvBeta, 4-cyanobenzaldehyde reduction, at 10 µM, stronger effect = higher value.
The target is the same in experiment [6]. The experiment is described as follows: KvBeta positive modulators, primary screen, biochemical, NADPH fluorescence (AID 623;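 active = NADPH fluorescence slope more negative than the mean of all samples by about 3 SD, 99.7% confidence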;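 note: fluorescence intensity change per second fitted from 20 to 320 s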). The following applies: Recombinant KvBeta, NADPH fluorescence decrease slope, 10 min; at 10 µM; stronger effect = lower value.
The target of experiment [7] is Muscarinic acetylcholine receptor M4 (Homo sapiens) (UniProt P08173). The experiment is described as follows: compounds altering M4/GIRK thallium flux, either direction, primary screen, M4 allosteric agonist project, cell-based, HEK293 M4/GIRK, BTC-AM (AID 625).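 Note: thallium influx through GIRK channels coupled to M4 in HEK293 cells with BTC-AM dye.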 As to conditions: at 10 µM, actives lie on both sides.
Chain of Muscarinic acetylcholine receptor M4 (Homo sapiens) (P08173 whole entry, looked up): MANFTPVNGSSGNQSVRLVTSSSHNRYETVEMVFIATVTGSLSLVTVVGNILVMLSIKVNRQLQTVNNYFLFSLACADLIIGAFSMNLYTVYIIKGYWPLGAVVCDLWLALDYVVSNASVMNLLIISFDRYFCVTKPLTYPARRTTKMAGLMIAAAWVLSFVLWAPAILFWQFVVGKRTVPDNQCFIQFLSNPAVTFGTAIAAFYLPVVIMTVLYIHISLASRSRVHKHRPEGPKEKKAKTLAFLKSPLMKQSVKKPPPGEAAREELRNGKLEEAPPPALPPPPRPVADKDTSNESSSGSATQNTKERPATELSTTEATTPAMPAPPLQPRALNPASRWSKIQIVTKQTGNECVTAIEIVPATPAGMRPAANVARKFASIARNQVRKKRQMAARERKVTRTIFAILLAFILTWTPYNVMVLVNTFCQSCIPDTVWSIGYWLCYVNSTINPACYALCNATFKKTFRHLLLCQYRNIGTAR
Experiment [8] in a line: inhibitors of larval lipid processing in zebrafish, primary screen, whole organism, PED6 fluorescence, gall bladder and intestine (AID 686;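 active = a full or partial loss of lipid-probe fluorescence in the fish gall bladder, intestine or both, judged by eye; inactive = no fluorescence loss, or compound toxic to the fish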;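 note: larvae 5 to 7 days old with five fish per well; signal comes from phospholipase A2 cleavage of quenched PED6 carried via bile; overnight exposure to compound and PED6 before scoring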). The following applies: Zebrafish larvae PED6 lipid processing, fluorescence scoring; screened at 20 µM (by protocol).
The nature of experiment [9]: inhibitors of Chlamydomonas gravitaxis, primary screen, whole organism, Chlamydomonas reinhardtii, WT vs cilia-less mutant, absorbance, 96-well (AID 463189;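 active = inhibition at or above 50% relative to wild type and mutant plate controls; inactive = inhibition below 50%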;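 note: 0% = wild type cc124 cells in DMSO and 100% = ciliumless bld1 mutant cells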). The following applies: OD600 absorbance, 2 days, at 10 µM, stronger effect = higher value.
Where [10] appears, read: measured here: cell density z-score.
Where [11] appears, read: measured here: nuclear c-Myc green intensity z-score.
The mark [12] stands for this setting: measured here: nuclear pErk red intensity z-score, stronger effect = higher value.

The source made the active and inactive calls.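 Rule for the calls, unless noted: active = fluorescence slope after compound addition differing from the mean of all tested samples at 99.7% confidence, mostly higher but some lower; inactive = the rest.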

Chain of Voltage-gated potassium channel subunit beta-2 (Rattus norvegicus) (P62483 whole entry, looked up): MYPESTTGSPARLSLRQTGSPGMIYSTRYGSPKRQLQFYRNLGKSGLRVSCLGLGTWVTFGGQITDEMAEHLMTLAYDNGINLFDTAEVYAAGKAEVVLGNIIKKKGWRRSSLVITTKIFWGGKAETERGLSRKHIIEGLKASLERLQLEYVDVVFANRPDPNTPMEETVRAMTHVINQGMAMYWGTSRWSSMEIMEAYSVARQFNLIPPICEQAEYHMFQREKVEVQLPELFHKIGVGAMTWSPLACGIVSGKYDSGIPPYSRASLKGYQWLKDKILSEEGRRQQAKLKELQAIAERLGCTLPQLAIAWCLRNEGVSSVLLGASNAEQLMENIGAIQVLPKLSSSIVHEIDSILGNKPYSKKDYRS

Turning to `CCOC(=O)C1/C(=N\O)CC(C)(O)C(C(=O)OCC)C1c1ccc(OC)c(OC)c1` (stereo unspecified), the cell count in [1] came to 573. The inhibition is -0.9% (inactive) in experiment [1], -36% (inactive) in [2], 1.98% (inactive) in [4] and 1.71% (inactive) in experiment [9]. The nuclei count in experiment [2] was found to be 149%. Also, the z-score was 0.422 in experiment [3] (setting [10]), -0.512 in experiment [3] (setting [11]) and -0.582 in [3] (setting [12]). Further, the fluorescence slope was -0.416 (inactive) in [5] and 0.0045 (inactive) in experiment [7]. The NADPH fluorescence slope in experiment [6] was -5.9e-05 (inactive). Moreover, the result in experiment [8] was inactive.

As to `CCCCCCn1c(SCCN2CCOCC2)nc2c1c(=O)[nH]c(=O)n2C`, the cell count in experiment [1] was determined as 534. Further, the inhibition was -16.2% (inactive) in experiment [1], -9.8% (inactive) in experiment [2], 13.4% (inactive) in experiment [4] and 27.5% (inactive) in experiment [9]. Also, in experiment [2], the nuclei count is 139%. The figures for the z-score in experiment [3] (setting [10]), in experiment [3] (setting [11]) and in experiment [3] (setting [12]) were 0.497, 0.889 and 0.83, respectively. Also, the fluorescence slope in experiment [5] is -0.409 (inactive); in experiment [7], 0.00545 (inactive). Further, the NADPH fluorescence slope in [6] is -4.3e-05 (inactive). Further, the molecule was called inactive in experiment [8].

As to `CCN1CCc2c(C#N)c(N3CCOCC3)nc(NCCO)c2C1`, the cell count in [1] turned out to be 566. Further, the inhibition in experiment [1] is -9.7% (inactive); in experiment [2], -122% (inactive); in [4], -9.53% (inactive); in experiment [9], -3.77% (inactive). The nuclei count in [2] amounted to 151%. Besides, the figures for the z-score in [3] (setting [10]), in experiment [3] (setting [11]) and in experiment [3] (setting [12]) were 1.19, -1.68 and -1.24, respectively. The results for the fluorescence slope in experiment [5] and in experiment [7] were -0.456 (inactive) and 0.0043 (inactive), respectively. In addition, the NADPH fluorescence slope in [6] was -9.7e-05 (inactive). For the same molecule, the result in [8] was inactive.

On to `CCCCc1c(C)c2ccc(OCC(C)=O)cc2oc1=O`, for which the cell count in experiment [1] stood at 647. The inhibition in experiment [1] was -10% (inactive); in experiment [2], 51.6% (inactive); in experiment [4], 47.6% (inactive); in experiment [9], -0.273% (inactive). For the same molecule, in [2], the nuclei count is 90.6%. For the same molecule, the values for the z-score in experiment [3] (setting [10]), in experiment [3] (setting [11]) and in experiment [3] (setting [12]) were -2.59, 0.867 and -5.29, respectively. The fluorescence slope in experiment [5] is -0.472 (inactive); in [7] it was 0.00708 (inactive). Further, in experiment [6], the NADPH fluorescence slope is -3.8e-05 (inactive). In addition, the result in experiment [8] was inactive.

Regarding `COC(=O)c1[nH]c(C)c(/C(O)=C2\C(=O)C(=O)N(CCN3CCOCC3)C2c2cccnc2)c1C` (stereo unspecified), the cell count in [1] was 605. Moreover, the inhibition in experiment [1] was -1.2% (inactive); in experiment [2], -2.2% (inactive); in [4] it was -3.95% (inactive); in experiment [9], 5.4% (inactive). Further, in [2], the nuclei count amounted to 163%. For the same molecule, the results for the z-score in [3] (setting [10]), in experiment [3] (setting [11]) and in experiment [3] (setting [12]) were -1.96, 0.711 and -3.8, respectively. Further, the fluorescence slope is -0.46 (inactive) in experiment [5] and 0.00521 (inactive) in experiment [7]. For the same molecule, in [6], the NADPH fluorescence slope was -0.000197 (inactive). Besides, the call in experiment [8] was inactive.

On to `Nc1nonc1C(=O)NCCN=Cc1cc(Cc2ccccc2)cc(Br)c1O`, for which the cell count in experiment [1] was determined as 537. For the same molecule, the inhibition in experiment [1] is -4.9% (inactive); in experiment [2], 49.5% (inactive); in experiment [4] it was -1.98% (inactive); in experiment [9] it was -5.78% (inactive). In [2], this molecule displayed a nuclei count of 156%. For the same molecule, the z-score in experiment [3] (setting [10]) is -0.875; in experiment [3] (setting [11]) it was 1.06; in [3] (setting [12]) it was 0.686. The fluorescence slope in experiment [5] is -0.41 (inactive); in [7] it was 0.00522 (inactive). For the same molecule, the NADPH fluorescence slope in experiment [6] was -6.3e-05 (inactive). Moreover, the outcome in experiment [8] was inactive.

Regarding `Cn1c(N2CCOCC2)nc2c1c(=O)n(Cc1ccc(Cl)cc1)c(=O)n2C`, in experiment [1], the cell count is 644. Besides, the inhibition is 12.1% (inactive) in experiment [1], -31.1% (inactive) in experiment [2], -2.09% (inactive) in experiment [4] and -7.86% (inactive) in [9]. The molecule also came in with a nuclei count in [2] of 101%. In addition, the z-score in experiment [3] (setting [10]) is 0.134; in [3] (setting [11]) it was 0.368; in [3] (setting [12]) it was 0.486. The fluorescence slope in [5] is -0.446 (inactive); in experiment [7], 0.00452 (inactive). The NADPH fluorescence slope in experiment [6] was -3.4e-05 (inactive). Further, the molecule was called inactive in experiment [8].

`CCCc1nc(NC2CCCCC2)c(C#N)c2c1COC(C)(C)C2`: in [1], the cell count came out at 517. For the same molecule, the inhibition in experiment [1] is -11.1% (inactive); in experiment [2], -55.9% (inactive); in experiment [4] it was -3.95% (inactive); in [9], -12.9% (inactive). The molecule further returned a nuclei count in experiment [2] of 114%. For the same molecule, the z-score in [3] (setting [10]) was -0.306; in experiment [3] (setting [11]) it was -0.0962; in experiment [3] (setting [12]), -0.825. Further, the fluorescence slope was -0.492 (inactive) in experiment [5] and 0.00613 (inactive) in [7]. Further, in [6], the NADPH fluorescence slope is -6.5e-05 (inactive). For the same molecule, the molecule was called inactive in experiment [8].

For `CC1(C)CC(=O)C2=C(C1)OC(N)=C(C#N)[C@@]21C(=O)N(CC(N)=O)c2ccccc21`, the cell count in experiment [1] turned out to be 375. Further, the inhibition in [1] is -8% (inactive); in experiment [2], -63.6% (inactive); in experiment [4] it was -3.95% (inactive); in experiment [9] it was -3.87% (inactive). Moreover, the nuclei count in experiment [2] worked out at 114%. Further, the z-score is 0.0987 in [3] (setting [10]), 0.575 in experiment [3] (setting [11]) and -0.037 in experiment [3] (setting [12]). Further, the fluorescence slope in experiment [5] is -0.464 (inactive); in experiment [7], 0.00604 (inactive). Also, the NADPH fluorescence slope in experiment [6] was -2e-05 (inactive). Further, the result in experiment [8] was inactive.

Consider `Cn1c(=O)c2c(nc(NCC(O)CO)n2CCc2ccccc2)n(C)c1=O` (stereo unspecified), for which the cell count in experiment [1] came to 693. Further, the inhibition is 2% (inactive) in [1], -108% (inactive) in experiment [2], 19.8% (inactive) in experiment [4] and 24.7% (inactive) in [9]. Moreover, in [2], the nuclei count stood at 172%. Moreover, the z-score in [3] (setting [10]) is 0.322; in experiment [3] (setting [11]), -1.96; in [3] (setting [12]) it was -0.0564. The fluorescence slope in experiment [5] is -0.483 (inactive); in experiment [7], 0.00665 (inactive). Besides, the NADPH fluorescence slope in experiment [6] was -1e-05 (inactive). Moreover, the outcome in experiment [8] was inactive.

In the case of `N#Cc1nc(-c2cccs2)oc1NCCN1CCOCC1`, the cell count in experiment [1] came out at 666. The inhibition in experiment [1] is 6.6% (inactive); in experiment [2], -60.7% (inactive); in experiment [4], 10.9% (inactive); in [9], 6.5% (inactive). Besides, the nuclei count in experiment [2] was 146%. Further, the values for the z-score in experiment [3] (setting [10]), in experiment [3] (setting [11]) and in experiment [3] (setting [12]) were 0.927, 0.0167 and -0.446, respectively. Besides, the fluorescence slope in experiment [5] is -0.0476 (inactive); in experiment [7], 0.00626 (inactive). Moreover, the NADPH fluorescence slope in experiment [6] was -2.5e-05 (inactive). The result in experiment [8] was inactive.

In the case of `Cc1ccc(-c2nnc(OCCN3CCOCC3)c3ccccc23)cc1`, in experiment [1], the cell count is 453. Also, the inhibition in experiment [1] is 0.4% (inactive); in experiment [2], -85.1% (inactive); in experiment [4] it was 4.37% (inactive); in [9], 30.5% (inactive). In [2], this molecule showed a nuclei count of 167%. Further, the z-score was 1.01 in [3] (setting [10]), -0.803 in [3] (setting [11]) and -0.0262 in experiment [3] (setting [12]). The fluorescence slope is -0.463 (inactive) in experiment [5] and 0.00559 (inactive) in experiment [7]. For the same molecule, in experiment [6], the NADPH fluorescence slope is -2.6e-05 (inactive). For the same molecule, the result in [8] was inactive.
